The values below come from PubChem BioAssay AID738 (SRMLSC, 2007).

Molecules are shown by their SMILES. Out of some 98,000 compounds screened, about 4,900 (5%) were called active. The full list was thinned out, with actives kept by preference. Values without a mark were called inactive. Cut-off read from the data, not from the text of the source: active = inhibition above about 30%; inactive = the rest.

A short description of the experiment: growth inhibition of yeast control strain, primary screen, counter-screen for post-Golgi transport modulator project (AID 738). As to conditions: efflux-deficient yeast background strain, growth absorbance A615, 16 h; at 10 µM; stronger effect = higher value.
Broadly, the inhibition is the change of the read-out against control, counted positive when it falls. Regarding `Cc1ccc(Cn2c(C)nc3c(c2=O)c2nc4ccccc4nc2n3Cc2ccco2)cc1`, the inhibition was 20.3%.

For `COc1ccc(N(CC(=O)N/N=C/c2cccc3c2OCCO3)S(=O)(=O)c2ccc(NC(C)=O)cc2)cc1`, the inhibition is 0.15%.

Consider `Cc1cc(C)n(-c2c(F)c(F)c(COC(=O)c3ccccc3)c(F)c2F)n1`, for which the inhibition is 25.1%.

On to `O=C(Nc1ccc2ccccc2c1)Nc1ccc2snnc2c1`, for which the inhibition was 67.9% (active).

Consider `O=c1oc2c(Cl)cc(Cl)cc2cc1-c1nnc(Nc2ccccc2F)s1`, for which the inhibition is -3.4%.

`O=C(CCCOc1ccccc1)NCc1ccco1`: the inhibition is 3.25%.

Take `N/C(Cc1ccc([N+](=O)[O-])cc1)=N\OC(=O)COc1ccc2ccccc2c1`: the inhibition was 18.8%.

In the case of `CC1=C(C)CC(C(=O)NNC(=O)c2ccccc2O)C(C(=O)O)C1` (configuration not stated), the inhibition was -0.3%.

On to `CS(=O)(=O)N(CC(=O)Nc1ccc(F)cc1F)c1cccc([N+](=O)[O-])c1`, for which the inhibition was -6.14%.

Consider `CCCCCOC(=O)NCCOC(=O)Nc1ccc(C(=O)OCC)cc1`, for which the inhibition is 43% (active).

Turning to `COC(=O)c1sc2ncccc2c1OCc1ccc(Cl)cc1Cl`, the inhibition is 11.1%.

Consider `Cc1nc(-c2ccccc2)sc1-c1nc(-c2ccccc2)ncc1S(=O)(=O)c1ccccc1`, for which the inhibition is 12%.

As for `C=CCOC(=O)C1=C(C)NC(SCC(=O)OCC)=C(C#N)C1c1ccc(C)cc1` (configuration not stated), the inhibition was 18.4%.

Consider `O=C(O)c1cnn2c(C(F)(F)F)cc(-c3ccccc3)nc12`, for which the inhibition was -4.57%.

Take `CN1CCN(c2ccc([N+](=O)[O-])c(Sc3nc4ccccc4[nH]3)c2)CC1`: the inhibition is 7.22%.

Regarding `Nc1ccccc1SCc1cc([N+](=O)[O-])cc2c1OCOC2`, the inhibition was 13.6%.

`CCCn1c(C(O)c2cc(OC)ccc2OC)nc2ccccc21` (configuration not stated): the inhibition is 17.6%.

`Cc1ccc(-c2nc3ccccc3[nH]2)cc1NC(=O)c1sc2ccccc2c1Cl`: the inhibition was 12.1%.

Take `O=C(Cc1ccc(S(=O)(=O)N2CCCC2)s1)NC1CCCCCC1`: the inhibition was 31.8% (active).

For `O=C1N(Cc2ccc3c(c2)OCO3)c2ccccc2C1(O)c1c[nH]c2ccccc12` (configuration not stated), the inhibition is 38.7% (active).

Turning to `O=C(ON=C1CCN(S(=O)(=O)c2ccccc2)CC1)c1ccc(Cl)cc1`, the inhibition was 13.6%.

Consider `O=C(NC1CCN(C(=S)NCc2ccco2)CC1)c1ccc(F)cc1`, for which the inhibition is 7.63%.
